# Results published in the supplement of paper PMC11732987, “Enantioselective OTUD7B fragment discovery through chemoproteomics screening and high-throughput optimisation” (Communications Chemistry, 2025).
# Unmarked numbers belong to inactive results.
# Experiments:
# Assay in all cases: log2 ratio of Biotin-Ahx-Ub-VS probe labelling (fragment/DMSO); higher = less target engagement (more negative = stronger competition), active = hit call of the paper (q ≤ 0.05, log2 ratio ≤ -1)
# Conditions in all cases: compound concentration: 200 uM; treatment time: 3 h
# OTUD6B = biological target: T1, OTUD6B (UniProt Q8N6M0)
# T1 sequence (whole entry): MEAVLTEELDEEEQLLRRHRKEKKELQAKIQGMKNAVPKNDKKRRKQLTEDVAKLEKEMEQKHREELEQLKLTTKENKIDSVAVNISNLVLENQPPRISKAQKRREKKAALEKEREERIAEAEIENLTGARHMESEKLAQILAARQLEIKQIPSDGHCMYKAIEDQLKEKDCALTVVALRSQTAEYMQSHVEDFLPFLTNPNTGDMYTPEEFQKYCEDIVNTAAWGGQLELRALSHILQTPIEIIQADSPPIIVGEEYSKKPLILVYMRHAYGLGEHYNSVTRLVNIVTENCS
# In short: (§1)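 In triplicate, 495 µg of HEK293T lysate per sample was incubated with fragment at 200 µM or vehicle for 3 h. Biotin-Ahx-Ub-VS was then added to 0.5 µM final for 1 h, and labelled DUBs were captured with NeutrAvidin, digested with LysC and trypsin, and measured by diaPASEF LC-MS/MS. Data are average log2 fragment/vehicle ratios by unpaired t-test from global-median-normalised Spectronaut label-free quantities, restricted to proteins with ≥2 unique peptides.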
# OTUD7B = biological target: T2, OTUD7B (UniProt Q6GQQ9)
# T2 sequence (whole entry): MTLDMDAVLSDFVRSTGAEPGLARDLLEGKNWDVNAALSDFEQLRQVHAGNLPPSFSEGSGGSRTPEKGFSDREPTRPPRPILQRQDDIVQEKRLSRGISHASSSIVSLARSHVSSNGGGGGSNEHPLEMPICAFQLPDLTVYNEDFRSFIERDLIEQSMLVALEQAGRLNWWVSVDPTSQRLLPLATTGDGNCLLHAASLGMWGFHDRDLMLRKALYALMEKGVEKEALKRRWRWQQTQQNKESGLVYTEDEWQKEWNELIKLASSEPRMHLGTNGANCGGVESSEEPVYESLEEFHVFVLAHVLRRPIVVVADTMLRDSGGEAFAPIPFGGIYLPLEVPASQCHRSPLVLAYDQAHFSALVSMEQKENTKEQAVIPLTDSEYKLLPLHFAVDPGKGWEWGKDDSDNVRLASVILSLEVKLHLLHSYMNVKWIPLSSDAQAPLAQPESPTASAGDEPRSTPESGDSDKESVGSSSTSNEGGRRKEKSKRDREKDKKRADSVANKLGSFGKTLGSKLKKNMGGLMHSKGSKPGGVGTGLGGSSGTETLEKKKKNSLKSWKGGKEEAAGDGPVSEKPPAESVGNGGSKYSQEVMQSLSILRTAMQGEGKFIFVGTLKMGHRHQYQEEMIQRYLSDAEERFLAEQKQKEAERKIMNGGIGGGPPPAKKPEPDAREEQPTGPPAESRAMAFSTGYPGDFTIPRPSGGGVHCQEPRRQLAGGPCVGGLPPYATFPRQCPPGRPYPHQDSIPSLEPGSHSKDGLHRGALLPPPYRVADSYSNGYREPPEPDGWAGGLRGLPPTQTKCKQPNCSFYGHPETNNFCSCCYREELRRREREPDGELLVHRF
# In short: as §1
# PRPF8 = PRPF8 (UniProt Q6P2Q9)
# In short: as §1
# PSMD7 = biological target: T3, PSMD7 (UniProt P51665)
# T3 sequence (whole entry): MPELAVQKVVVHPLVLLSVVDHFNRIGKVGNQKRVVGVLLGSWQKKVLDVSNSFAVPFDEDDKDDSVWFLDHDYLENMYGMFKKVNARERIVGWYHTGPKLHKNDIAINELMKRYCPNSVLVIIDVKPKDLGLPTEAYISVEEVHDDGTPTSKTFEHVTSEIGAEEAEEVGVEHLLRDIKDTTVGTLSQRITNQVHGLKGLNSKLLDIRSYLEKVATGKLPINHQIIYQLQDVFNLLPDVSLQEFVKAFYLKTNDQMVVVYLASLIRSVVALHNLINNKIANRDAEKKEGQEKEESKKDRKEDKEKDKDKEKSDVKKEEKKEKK
# In short: as §1
# UCHL1 = UCHL1 (UniProt P09936)
# Chain of UCHL1 (P09936 whole entry, looked up): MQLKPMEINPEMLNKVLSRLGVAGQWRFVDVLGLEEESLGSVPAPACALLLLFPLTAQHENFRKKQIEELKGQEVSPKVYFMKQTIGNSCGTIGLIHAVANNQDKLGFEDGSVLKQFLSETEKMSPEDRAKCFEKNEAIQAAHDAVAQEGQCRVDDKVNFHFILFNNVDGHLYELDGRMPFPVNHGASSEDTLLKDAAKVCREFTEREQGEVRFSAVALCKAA
# In short: as §1
# UCHL3 = biological target: T4, UCHL3 (UniProt P15374)
# T4 sequence (whole entry): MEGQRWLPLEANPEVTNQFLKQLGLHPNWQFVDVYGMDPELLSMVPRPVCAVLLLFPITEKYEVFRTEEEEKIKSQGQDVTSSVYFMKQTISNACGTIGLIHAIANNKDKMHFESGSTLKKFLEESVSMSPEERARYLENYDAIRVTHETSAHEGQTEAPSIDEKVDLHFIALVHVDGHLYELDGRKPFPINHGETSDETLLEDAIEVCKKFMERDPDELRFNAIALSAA
# In short: as §1
# UCHL5 = biological target: T5, UCHL5 (UniProt Q9Y5K5)
# T5 sequence (whole entry): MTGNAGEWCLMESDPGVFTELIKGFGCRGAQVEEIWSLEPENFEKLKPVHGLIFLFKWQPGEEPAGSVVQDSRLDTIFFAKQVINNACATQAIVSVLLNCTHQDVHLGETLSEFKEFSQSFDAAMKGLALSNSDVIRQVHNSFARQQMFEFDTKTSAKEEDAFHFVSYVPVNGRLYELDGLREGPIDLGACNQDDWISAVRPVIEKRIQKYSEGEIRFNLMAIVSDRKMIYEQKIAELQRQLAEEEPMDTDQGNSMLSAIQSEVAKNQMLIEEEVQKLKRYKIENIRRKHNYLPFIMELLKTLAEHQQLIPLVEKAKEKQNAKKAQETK
# In short: as §1
# USP10 = USP10 (UniProt Q14694)
# Chain of USP10 (Q14694 whole entry): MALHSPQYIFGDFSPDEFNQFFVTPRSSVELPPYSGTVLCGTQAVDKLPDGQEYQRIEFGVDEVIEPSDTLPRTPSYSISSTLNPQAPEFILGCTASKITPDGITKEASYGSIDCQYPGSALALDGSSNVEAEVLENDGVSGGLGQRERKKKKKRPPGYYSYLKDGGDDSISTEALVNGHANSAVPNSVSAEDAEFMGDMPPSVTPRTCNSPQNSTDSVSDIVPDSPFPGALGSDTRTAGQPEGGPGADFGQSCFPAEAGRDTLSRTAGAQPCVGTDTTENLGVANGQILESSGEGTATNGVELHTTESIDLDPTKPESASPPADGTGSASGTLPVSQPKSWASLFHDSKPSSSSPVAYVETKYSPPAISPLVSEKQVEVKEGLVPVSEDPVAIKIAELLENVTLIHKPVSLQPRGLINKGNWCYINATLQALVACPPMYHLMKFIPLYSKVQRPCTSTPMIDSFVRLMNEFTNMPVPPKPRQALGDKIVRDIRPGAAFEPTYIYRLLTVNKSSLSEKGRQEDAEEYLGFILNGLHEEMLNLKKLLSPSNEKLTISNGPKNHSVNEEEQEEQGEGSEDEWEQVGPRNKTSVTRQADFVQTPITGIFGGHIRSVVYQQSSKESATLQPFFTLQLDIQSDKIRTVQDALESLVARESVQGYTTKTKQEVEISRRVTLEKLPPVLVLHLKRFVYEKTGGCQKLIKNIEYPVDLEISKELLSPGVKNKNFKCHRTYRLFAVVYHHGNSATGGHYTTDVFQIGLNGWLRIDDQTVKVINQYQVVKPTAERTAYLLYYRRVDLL
# In short: as §1
# USP15 = biological target: T6, USP15 (UniProt Q9Y4E8)
# T6 sequence (whole entry): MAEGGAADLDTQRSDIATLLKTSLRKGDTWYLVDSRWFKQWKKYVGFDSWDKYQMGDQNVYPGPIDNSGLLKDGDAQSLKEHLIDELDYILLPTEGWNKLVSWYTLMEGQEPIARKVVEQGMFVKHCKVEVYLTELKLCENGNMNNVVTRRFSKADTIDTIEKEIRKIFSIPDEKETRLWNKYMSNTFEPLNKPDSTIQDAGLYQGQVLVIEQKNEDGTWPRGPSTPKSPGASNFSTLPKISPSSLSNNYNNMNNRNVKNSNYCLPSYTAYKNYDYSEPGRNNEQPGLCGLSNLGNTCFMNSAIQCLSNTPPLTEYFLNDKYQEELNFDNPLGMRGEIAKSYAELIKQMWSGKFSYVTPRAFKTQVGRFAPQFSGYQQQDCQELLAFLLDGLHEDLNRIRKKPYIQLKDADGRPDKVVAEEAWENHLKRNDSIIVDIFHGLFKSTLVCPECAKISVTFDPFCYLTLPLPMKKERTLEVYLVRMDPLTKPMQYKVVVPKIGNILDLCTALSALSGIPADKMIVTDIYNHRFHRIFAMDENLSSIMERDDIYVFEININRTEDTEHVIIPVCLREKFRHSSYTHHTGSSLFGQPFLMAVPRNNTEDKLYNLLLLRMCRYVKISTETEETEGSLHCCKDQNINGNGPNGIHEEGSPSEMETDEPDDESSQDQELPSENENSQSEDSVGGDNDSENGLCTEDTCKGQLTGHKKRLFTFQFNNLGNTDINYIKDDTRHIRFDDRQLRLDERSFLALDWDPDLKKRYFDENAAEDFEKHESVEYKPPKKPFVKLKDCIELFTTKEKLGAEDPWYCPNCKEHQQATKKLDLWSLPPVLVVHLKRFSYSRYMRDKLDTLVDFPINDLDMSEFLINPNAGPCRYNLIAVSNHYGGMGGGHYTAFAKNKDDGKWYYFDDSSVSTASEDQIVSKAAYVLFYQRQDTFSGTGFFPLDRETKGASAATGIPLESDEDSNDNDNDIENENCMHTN
# In short: as §1
# USP16 = USP16 (UniProt Q9Y5T5)
# Chain of USP16 (Q9Y5T5 whole entry, looked up): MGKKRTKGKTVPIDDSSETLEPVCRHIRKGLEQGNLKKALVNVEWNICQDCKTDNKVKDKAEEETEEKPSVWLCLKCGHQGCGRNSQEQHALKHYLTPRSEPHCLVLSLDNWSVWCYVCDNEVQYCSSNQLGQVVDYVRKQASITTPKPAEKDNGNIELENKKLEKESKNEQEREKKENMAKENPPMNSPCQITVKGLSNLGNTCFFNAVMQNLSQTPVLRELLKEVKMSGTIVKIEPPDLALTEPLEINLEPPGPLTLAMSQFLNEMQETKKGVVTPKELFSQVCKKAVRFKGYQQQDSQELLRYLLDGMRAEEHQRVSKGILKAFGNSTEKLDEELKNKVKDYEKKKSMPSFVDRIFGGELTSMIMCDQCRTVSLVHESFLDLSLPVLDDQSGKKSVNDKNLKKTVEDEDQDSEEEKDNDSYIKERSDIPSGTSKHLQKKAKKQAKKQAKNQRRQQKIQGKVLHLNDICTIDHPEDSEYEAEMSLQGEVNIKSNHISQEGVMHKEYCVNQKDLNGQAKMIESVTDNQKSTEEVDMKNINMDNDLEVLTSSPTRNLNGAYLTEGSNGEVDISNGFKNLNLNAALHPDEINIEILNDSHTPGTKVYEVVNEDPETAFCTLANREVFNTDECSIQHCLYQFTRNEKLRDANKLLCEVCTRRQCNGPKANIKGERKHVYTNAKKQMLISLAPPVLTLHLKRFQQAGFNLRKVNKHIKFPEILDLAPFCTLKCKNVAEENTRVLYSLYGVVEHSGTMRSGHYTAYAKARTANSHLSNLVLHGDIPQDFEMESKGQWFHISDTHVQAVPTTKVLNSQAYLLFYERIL
# In short: as §1
smiles,measurement,setting,value
O=C(CCl)NC1CCOc2ccccc21 (stereo not given),log2 ratio of Biotin-Ahx-Ub-VS probe labelling,OTUD6B,-0.54
same,log2 ratio of Biotin-Ahx-Ub-VS probe labelling,OTUD7B,-2.14 (active)
same,log2 ratio of Biotin-Ahx-Ub-VS probe labelling,PRPF8,-0.152
same,log2 ratio of Biotin-Ahx-Ub-VS probe labelling,PSMD7,-0.0224
same,log2 ratio of Biotin-Ahx-Ub-VS probe labelling,UCHL1,-1.84 (active)
same,log2 ratio of Biotin-Ahx-Ub-VS probe labelling,UCHL3,-0.57
same,log2 ratio of Biotin-Ahx-Ub-VS probe labelling,UCHL5,-1.08 (active)
same,log2 ratio of Biotin-Ahx-Ub-VS probe labelling,USP10,-0.255
same,log2 ratio of Biotin-Ahx-Ub-VS probe labelling,USP15,-0.851
same,log2 ratio of Biotin-Ahx-Ub-VS probe labelling,USP16,-0.325
